From PubChem BioAssay (EPA / NIEHS)
The source made the active and inactive calls. Rule for the calls: active = hit-call score of the fitted dose curve at least 0.9, where 1 is the maximum; inactive = score below 0.9.

target: X-box-binding protein 1 (Homo sapiens) (UniProt P17861); experiment: ATG_Xbp1_CIS: Attagene CIS-FACTORIAL HepG2 Assay for human X-box Binding Protein 1 (XBP1) (AID 2282972); conditions: HepG2 XBP1 cis-element reporter, Attagene multiplex; actives raise or lower the signal
In short: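 Multiplexed cis-reporter readout in transfected HepG2 liver cells. Exposure lasted 24 hours. Activity in either direction was fitted against DMSO as negative control and baseline.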

Sequence of X-box-binding protein 1 (Homo sapiens) (P17861 whole entry, looked up): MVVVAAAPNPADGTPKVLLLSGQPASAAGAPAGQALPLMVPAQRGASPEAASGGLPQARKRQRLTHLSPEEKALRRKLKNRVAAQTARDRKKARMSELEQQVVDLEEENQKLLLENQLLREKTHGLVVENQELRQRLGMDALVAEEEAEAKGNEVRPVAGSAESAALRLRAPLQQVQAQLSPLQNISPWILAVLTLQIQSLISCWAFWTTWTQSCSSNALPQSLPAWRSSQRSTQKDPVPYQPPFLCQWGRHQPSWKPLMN

outcome, inactive:
O=C1C(c2[nH]c3ccc(S(=O)(=O)O)cc3c2O)=Nc2ccc(S(=O)(=O)O)cc21, CC(=O)[C@H]1CC[C@H]2[C@@H]3CC=C4C[C@@H](O)CC[C@]4(C)[C@H]3CC[C@]12C, O=S(=O)(O)c1ccc(O)c2ncccc12, NCCCCCCN, OC[C@H]1O[C@H](O[C@]2(CCl)O[C@H](CCl)[C@@H](O)[C@@H]2O)[C@H](O)[C@@H](O)[C@H]1Cl, CCCCCC=CCC(=O)OC, CN1[C@@H]2CC(OC(=O)[C@H](CO)c3ccccc3)C[C@H]1[C@@H]1O[C@@H]12 (stereo partly drawn), CC(=O)/C=C/C1=C(C)CCCC1(C)C, Cc1ccc2n[nH]nc2c1, CCCCCCCCC=O, O=C(O)c1ccc(C(=O)O)cc1, CC(C)(C#N)c1cc(Cn2cncn2)cc(C(C)(C)C#N)c1, CC1(C)C(=O)N(Br)C(=O)N1Cl, CC(C)C[C@H]1C(=O)N2CCC[C@H]2[C@]2(O)O[C@](NC(=O)[C@@H]3C=C4c5cccc6[nH]c(Br)c(c56)C[C@H]4N(C)C3)(C(C)C)C(=O)N12, O=C(O)CN(CCN(CC(=O)O)CC(=O)O)CCN(CC(=O)O)CC(=O)O

AC50, active:
O=Cc1ccc(Cl)c([N+](=O)[O-])c1 149 µM, CNCCCC12CCC(c3ccccc31)c1ccccc12 14.9 µM, C#C[C@]1(O)CC[C@H]2[C@@H]3CCC4=Cc5oncc5C[C@]4(C)[C@H]3CC[C@@]21C 42.1 µM
